# Results from the supplement of paper PMC10933113.
# ± gives the uncertainty stated by the source.
# Tested on: THP-1
# Test: CD54 surface expression induction over DMSO control (% over DMSO); higher = stronger dendritic cell activation
# Conditions: exposure time: 24 h
# Description: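 hCLAT-like CD54 and CD86 surface expression on THP1 cells after 24 h exposure at a single concentration (highest non-cytotoxic concentration, or 100-200 µM if not cytotoxic). Flow cytometry (iQue) was run on 5,000 live cells.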
row,Compound,CD54 surface expression induction
1,S=C=NCc1ccccc1 (10 µM),10.5 ± 7.8
2,CCOCN(C(=O)CCl)c1c(C)cccc1CC [Acetochlor] (10 µM),104 ± 21
3,ClC1=C(Cl)C(Cl)(Cl)C(Cl)=C1Cl [Hexachlorocyclopentadiene] (200 µM),47.8 ± 5.2
4,"CN(C)c1ccc(N(C)C)cc1 [*N,N,N',N'-Tetramethyl-p-phenylenediamine] (200 µM)",91.8 ± 6
5,CCc1cccc(CC)c1N(COC)C(=O)CCl [Alachlor] (100 µM),26.5 ± 9.3
6,C[C@]12CC[C@H](O)C[C@H]1CC[C@@H]1[C@@H]2C[C@@H](O)[C@]2(C)[C@@H](C3=CC(=O)OC3)CC[C@]12O [Digoxigenin] (10 µM),27.6 ± 4.9
7,Nc1cc(Cl)ccc1O [2-Amino-4-chlorophenol] (200 µM),89.8 ± 6.4
8,CCCCOCN(C(=O)CCl)c1c(CC)cccc1CC [Butachlor] (10 µM),-3.73 ± 3.2
9,CCNc1nc(NC(C)(C)C)nc(SC)n1 [Terbutryn] (100 µM),1.12 ± 1.2
10,Cl/C=C\C[N+]12CN3CN(CN(C3)C1)C2 [Chloroallyl methenamine chloride] (10 µM),3.14 ± 2.9
11,OC[P+](CO)(CO)CO [Tetrakis(hydroxymethyl)phosphonium SO4] (100 µM),8.38 ± 1.4
12,O=C(O)c1ccc(=O)[nH]c1 [6-Hydroxynicotinic acid] (100 µM),-3.56 ± 0.01
13,NNC(N)=S [Thiosemicarbazide] (10 µM),-1.62 ± 1.6
14,CCOP(=S)(OCC)Oc1cnc2ccccc2n1 [Quinalphos] (200 µM),-1.41 ± 9
15,"c1ccc(-c2cccc(-c3ccccc3)c2)cc1 [1,1':3',1''-Terphenyl] (200 µM)",-8.04 ± 5.3
16,O=C(N/N=C/c1ccc([N+](=O)[O-])o1)c1cc([N+](=O)[O-])cc([N+](=O)[O-])c1O [Nifursol] (200 µM),24.5 ± 8
17,Nc1ccc2ccccc2c1 [2-Naphthylamine] (100 µM),10.3 ± 0.75
18,COc1ccc(O)c(C(C)(C)C)c1 [2-tert-Butyl-4-methoxyphenol] (200 µM),0.6 ± 0.57
19,N#CCC#N [Propanedinitrile] (199 µM),-2.75 ± 3
20,"O=[N+]([O-])c1cc([N+](=O)[O-])c2ccccc2c1 [1,3-Dinitronaphthalene] (200 µM)",3.83 ± 2.5

row,Compound,CD54 surface expression induction
1,O=C1C=CC(=O)c2ccccc21 (10 µM),239 ± 45
2,"O=[N+]([O-])c1cc(C(F)(F)F)c(Cl)c([N+](=O)[O-])c1Cl [2,4-Dichloro-1,3-dinitro-5-(trifluoromethyl)benzene] (10 µM)",4.56 ± 5.6
3,CC(COc1ccc(Oc2ccccc2)cc1)Oc1ccccn1 (centres undefined) [Pyriproxyfen] (200 µM),-4.39 ± 4.3
4,"c1ccc(Nc2ccc(Nc3ccccc3)cc2)cc1 [N,N'-Diphenyl-p-phenylenediamine] (200 µM)",-11.2 ± 11
5,[CH3][Hg][Cl] [Methyl mercuric (II) chloride] (10 µM),36.6 ± 5.5
6,ClC1=C(Cl)C2(Cl)C3C(Cl)C(Cl)CC3C1(Cl)C2(Cl)Cl (centres undefined) [Chlordane] (200 µM),27.9 ± 0.29
7,CN(C)S(=O)(=O)N(SC(F)(Cl)Cl)c1ccccc1 [Dichlofluanid] (10 µM),35.6 ± 3.1
8,Cc1ccc2c(c1N)C(=O)c1ccccc1C2=O [1-Amino-2-methylanthraquinone] (100 µM),131 ± 21
9,CC(C)=CC1C(C(=O)OCc2coc(Cc3ccccc3)c2)C1(C)C (centres undefined) [Resmethrin] (200 µM),19.8 ± 10
10,Cc1cc(C2CC2)nc(Nc2ccccc2)n1 [Cyprodinil] (200 µM),2.24 ± 3.2
11,c1ccc2sc(SNC3CCCCC3)nc2c1 [N-Cyclohexyl-2-benzothiazolesulfenamide] (100 µM),-15.5 ± 5.8
12,CCOP(=S)(OCC)SC(CCl)N1C(=O)c2ccccc2C1=O (centres undefined) [Dialifor] (100 µM),-4.61 ± 27
13,O=C(O)c1ccccc1C(=O)Nc1cccc2ccccc12 [Naptalam*] (200 µM),183 ± 32
14,"CC(C)(C)C(=O)CCl [1-Chloro-3,3-dimethyl-butan-2-one] (200 µM)",-19.8 ± 13
15,c1ccc2c(c1)OCC(C1=NCCN1)O2 (centres undefined) [Idazoxan] (10 µM),-6.12 ± 5.1
16,Fc1ccc(Oc2ccnc3cc(Cl)cc(Cl)c23)cc1 [Quinoxyfen] (200 µM),-12.7 ± 1
17,CN1C[C@H](C(=O)N[C@]2(C)O[C@@]3(O)[C@@H]4CCCN4C(=O)[C@H](Cc4ccccc4)N3C2=O)C=C2c3cccc4[nH]cc(c34)C[C@H]21 [Ergotamine D-tartrate*] (79 µM),228 ± 28
18,CCOC(=O)CC(SP(=S)(OC)OC)C(=O)OCC (centres undefined) [Malathion] (100 µM),3.59 ± 5.1
19,"CC(C)CC(C)Nc1ccc(Nc2ccccc2)cc1 (centres undefined) [N-(1,3-Dimethylbutyl)-N'-phenyl-p-phenylenediamine] (10 µM)",6.74 ± 24
